# Screens from PubChem.
# This is a sample that favours compounds with a hit; in the whole collection about 1.1% have one here.
# HTR5A inv ctr: inverse agonist of human HTR5A in OPRM1-OPRD1 counter-screen. AID 504634. HTR5A cell line, luminescence, inverse agonism. 340,000 compounds, 0.083% hits. inhibition, % at 9.3 µM; in the data active = inhibition mostly above about 23%, no sharp cut-off; inactive = mostly below about 18%
# HTR5A ag: HTR5A agonism, opioid heterodimer counter-screen. P47898. HTR5A agonist assay, luminescence, cell-based. activation, % at 9.3 µM. 340,000 compounds, 0.61% hits. AID 504692; in the data active = activation mostly above about 9.5%, no sharp cut-off; inactive = mostly below about 7.6%
# OPRM1-OPRD1 inv: mu-delta opioid heterodimer inverse agonism | 340,000 compounds, 0.21% hits | AID 504357 | inhibition, % at 9.3 µM | cell-based MOR-DOR heterodimer luminescence | P35372+P41143; in the data active = inhibition above about 22%, passing the limit was not always enough
# MOR-DOR ag-1: agonists of human mu-delta opioid receptor heterodimerization. P35372+P41143. cells, OPRM1-OPRD1 heterodimerization, luminescence. activation, % at 9.3 µM. 340,000 compounds, 0.3% hits. AID 504326
# MOR-DOR ag-2: promotes OPRM1-OPRD1 heterodimerization in HTR5A counter-screen | shares compounds with HTR5A ag | U2OS counter-screen cells, complementation luminescence, 3 h | activation, % at 9.3 µM | 800 compounds, 13% hits | AID 504913
# HTR5A ag confirm: confirmation of human HTR5A agonists | shares compounds with HTR5A ag | HTR5A agonist cell assay, luminescence | activation, % at 9.3 µM | 800 compounds, 17% hits; in the data active = activation above about 17%
# Numbers stand for hits; i = inactive; nt = not tested or not shown. Rule as the data show it, unless noted: active = activation above about 18%; inactive = the rest.
SMILES,HTR5A inv ctr,HTR5A ag,OPRM1-OPRD1 inv,MOR-DOR ag-1,MOR-DOR ag-2,HTR5A ag confirm
O=C(NCCc1ccncc1)Nc1ccc(Cl)c(Cl)c1,i,i,i,i,nt,nt
COc1ccc(C2CC(O)(c3ccccc3)Oc3c(C)ccc(C)c32)cc1 (centres undefined),i,i,i,i,nt,nt
CCN1CCC(O)(/C=C/c2ccc(C(C)C)cc2)C(C(=O)/C=C/c2ccc(C(C)C)cc2)C1 (centres undefined),i,18.4,i,i,51.3,26.9
N#Cc1ccccc1OCC(=O)NNC(=O)CCNC(=O)c1ccccc1,i,i,i,i,nt,nt
O=C(CC1CC2CCC1C2)OCC(=O)c1c[nH]c2ccccc12 (centres undefined),i,15,i,i,i,i
Cc1ccc(C(=O)O/N=C2\CCCc3ccccc32)cc1,i,i,i,i,nt,nt
O=C(CSc1nnc(NC2CCCCC2)s1)N1CCOCC1,i,i,i,i,nt,nt
COc1ccc(Cl)cc1NC(=S)NCc1ccccn1,i,i,i,i,nt,nt
Cc1ccc(C(=O)COC(=O)C(C)N2C(=O)C3C4CCC(C4)C3C2=O)cc1C (centres undefined),i,i,i,i,nt,nt
Nc1nonc1-n1nnc(C(=O)N/N=C/c2ccc(Br)cc2)c1-c1ccc2c(c1)OCO2,i,i,i,i,nt,nt
Cc1ccc2cccc(OCC(=O)N(C)CC(=O)Nc3ccc(F)cc3)c2n1,i,16,i,i,i,i
Cc1cc(O)c(C(C)C)cc1C1(c2cc(C(C)C)c(O)cc2C)OC(=O)c2ccccc21,i,20.2,i,i,i,i
COc1ccc(NC(=O)C(=O)NCCO)cc1Cl,i,15.1,i,i,i,i
COc1ccc(C)cc1NC(=O)COC(=O)c1ccc2c(c1)OCCO2,i,19.2,i,i,i,i
